Laboratory results reported in PubChem BioAssay (NCATS).
Results filed as inconclusive are left out. Active and inactive are the calls of the source. Unless noted, calls follow the shape of the dose curve; as a rule, active = well fitted curve in the direction sought with a large enough effect; inconclusive = small, poorly fitted or top-dose-only effect, or another doubt; inactive = no such curve, though single readings can be large; an effect the other way counts as inactive or inconclusive.

Legend:
[1] = AP1 Signaling Pathway (AID 357; active = well fitted curve in either direction with a large enough effect, not every such curve was filed as active;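 also: ME-180 reporter cells stimulated with EGF at its EC50 level; % is scaled to controls: 0 for no effect and ±100 for the full control effect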)
Outline: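 A ratiometric CCF4 readout (405 nm excitation; 460 and 530 nm emission) quantified AP-1-driven beta-lactamase in ME-180 cells after 5 h with compound and EC50 EGF; AC50 values were derived for activators and inhibitors.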

[2] = NFAT Signaling Pathway (AID 444; active = well fitted curve in either direction with a large enough effect, not every such curve was filed as active;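 also: carbachol stimulus at about its EC50 of 1 µM final; % is scaled to controls: 0 for no effect and ±100 for the full control effect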); conditions: Jurkat NFAT-bla M1, carbachol, beta-lactamase ratio, 5 h; at 17.2 µM (top of the series)
Outline: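 Read-out: CCF4 FRET ratio (460 nm/530 nm) after 1 h RT dye loading, used for %activity and AC50 from titration series. Cells: Jurkat NFAT-β-lactamase/M1 line, treated with compound plus 1 uM carbachol for 5 h, 37 °C.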

[3] = molecular target: Glucocorticoid receptor (Homo sapiens) (UniProt P04150); experiment: GR-GFP Redistribution (AID 450;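 active = compounds whose dose series gives a full or clear partial fitted curve of increased nuclear translocation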; also: potency is read from the fitted curve at half-maximal effect); conditions: U2OS GR-GFP nuclear translocation, laser cytometry, 2 h
[4] = test system: Zika virus NS2B-NS3 protease (linked construct); experiment: Primary screen NINDS Rhodamine qHTS for Zika virus inhibitors (AID 1347160); also: % is scaled to controls: 0 for no effect and ±100 for the full control effect; nearly all actives have a fitted effect of over 55% in size
Outline: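 Percent inhibition, normalized to uninhibited and enzyme-free controls, is fitted to a 4-parameter Hill equation. Fluorescence change comes from a 15-min cleavage of 1.5 microM bis-peptide Rhodamine110 substrate by 25 nM linked NS2B-NS3 at room temperature.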

[5] = HPAF-II Cancer Cell Toxicity qHTS against the NCATS CANVASS Library (AID 1347346); also: % is scaled to controls: 0 for no effect and ±100 for the full control effect; nearly all actives have a fitted effect of over 55% in size
Outline: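 HPAF-II cells were seeded at 1000 cells/well, allowed to settle for 4 h at 37 degrees C, then exposed to compounds in an 11-point series for 72 h. Viability was read by CellTiter-Glo luminescence.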

[6] = OV-SAHO Cancer Cell Toxicity qHTS against the NCATS CANVASS Library (AID 1347348); also: % is scaled to controls: 0 for no effect and ±100 for the full control effect; nearly all actives have a fitted effect of over 55% in size
Outline: (§1)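 ATP content after 72 h treatment, detected by CellTiter-Glo luminescence (15min room-temperature development), reflects cell viability. Wells contained 1000 cells and received compounds at 11 concentrations.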

[7] = Panc-1005 Cancer Cell Toxicity qHTS against the NCATS CANVASS Library (AID 1347349); also: % is scaled to controls: 0 for no effect and ±100 for the full control effect; nearly all actives have a fitted effect of over 60% in size
Outline: as §1

[8] = A2780 Cisplatin Sensitive Ovarian Cancer Cell Toxicity qHTS against the NCATS CANVASS Library (AID 1347353); also: % is scaled to controls: 0 for no effect and ±100 for the full control effect; nearly all actives have a fitted effect of over 60% in size
Outline: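 A2780 cisplatin-sensitive cells (750 per well) were seeded, left 4 h at 37 °C, then pin-dosed in an 11-point series. After 72 h at 37 °C/5% CO2, viability was measured as ATPLite luminescence.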

[9] = UWB1.289-WTBRCA1 Cancer Cell Toxicity qHTS against the NCATS CANVASS Library (AID 1347354); also: % is scaled to controls: 0 for no effect and ±100 for the full control effect
Outline: (§2)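 Cells were seeded at 1000 per well and allowed to settle 4 hours at 37 degrees C before pin transfer of compounds as an 11-point series. Viability was read by CellTiter-Glo luminescence after 72 hours' exposure.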

[10] = HEK-293 Cancer Cell Toxicity qHTS against the NCATS CANVASS Library (AID 1347355); also: % is scaled to controls: 0 for no effect and ±100 for the full control effect; nearly all actives have a fitted effect of over 65% in size
Outline: as §2

[11] = HPAF-II 24hr Apoptosis Induction qHTS against the NCATS CANVASS Library (AID 1347356); also: 0% is about no effect
Outline: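 HPAF-II cells (500/well) in DMEM + 10% FBS were treated with an 11-point compound series for 24 hours at 37 degrees C. Caspase-3/7 activity was then read by Caspase-Glo DEVD luminescence after 15 min.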

[12] = HEK293 18hr Apoptosis Induction qHTS against the NCATS CANVASS Library (AID 1347357); also: 0% is about no effect
Outline: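 HEK293 cells (500/well, DMEM + 10% FBS) treated with an 11-point series for 18 h at 37 degrees C. Caspase-3/7 activity read by Caspase-Glo luminescence after 15 min at room temperature.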

[13] = HEK293 24hr Apoptosis Induction qHTS against the NCATS CANVASS Library (AID 1347359); also: 0% is about no effect
Outline: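 Caspase-3/7 activation measured as luminescence from the DEVD-based Caspase-Glo reagent, 15 min at room temperature, following 24-hour compound treatment of HEK293 cells.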

[14] = HPAF-II 18hr Apoptosis Induction qHTS against the NCATS CANVASS Library (AID 1347360); also: 0% is about no effect
Outline: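 HPAF-II cells at 500/well were exposed for 18 h at 37 C to an 11-point compound series. Caspase-3/7 activity was read by Caspase-Glo luminescence after 15 min at RT.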

[15] = HEK293 12hr Apoptosis Induction qHTS against the NCATS CANVASS Library (AID 1347361); also: 0% is about no effect
Outline: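 HEK293 cells (500/well) were exposed to an 11-point qHTS concentration series for 12 hours at 37 degrees C. Caspase-3/7 activity was then read by DEVD-substrate luciferase luminescence after 15 min at room temperature.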

[16] = molecular target: Luciferin 4-monooxygenase (Photinus pyralis) (UniProt P08659); experiment: Firefly luciferase counterscreen qHTS: Assay Interference Panel against the NCATS CANVASS Library (AID 1347363); also: 0% is about no effect
Outline: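 Luminescence inhibition readout: compounds (11-point qHTS) sat 15 min at room temperature with substrate mix (0.013 mM luciferin and ATP), then firefly luciferase was added and signal read 5 min later.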

[17] = KB-8-5-11 Cancer Cell Toxicity qHTS against the NCATS CANVASS Library (AID 1347364); also: % is scaled to controls: 0 for no effect and ±100 for the full control effect; nearly all actives have a fitted effect of over 75% in size
Outline: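 KB-8-5-11 cells (500/well) in DMEM + 10% FBS were exposed to compounds in an 11-point qHTS series for 72 hr at 37C, 5% CO2. Viability was read by CellTiter-Glo luminescence.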

[18] = KB-3-1 Cancer Cell Toxicity qHTS against the NCATS CANVASS Library (AID 1347366); also: % is scaled to controls: 0 for no effect and ±100 for the full control effect; nearly all actives have a fitted effect of over 75% in size
Outline: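 KB-3-1 cells (500/well) in DMEM with 10% FBS were exposed to compounds for 72 h at 37C. Viability was read by CellTiter-Glo luminescence.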

[19] = qHTS for ATAD5 Agonist screened against the NCATS CANVASS Library (AID 1347367);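 also: luciferase reporter driven by ATAD5 which rises upon DNA damage; 0% is about no effect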
Outline: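 Luciferase reporter under ATAD5 control, stably integrated in HEK293T cells (2000/well). Compounds (11 points) incubated 16 h at 37C; viability read first by CellTiter-Fluor, then luminescence reporting ATAD5 activation. MMS positive control.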

[20] = G06 Cancer Cell Toxicity qHTS against the NCATS CANVASS Library (AID 1347368); also: % is scaled to controls: 0 for no effect and ±100 for the full control effect; nearly all actives have a fitted effect of over 60% in size
Outline: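 G06 dog glioma cells seeded at 500 cells/well were exposed to compounds (11-point qHTS series) for 72 hr at 37C, 5% CO2; viability read as ATP content by CellTiterGlo luminescence.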

[21] = MCF7 Cancer Cell Toxicity qHTS against the NCATS CANVASS Library (AID 1347369); also: % is scaled to controls: 0 for no effect and ±100 for the full control effect
Outline: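 MCF7 cells (500/well) were exposed 72 h at 37 °C to compounds in an 11-point series. Viability was read as ATP content by CellTiterGlo luminescence.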

[22] = J3T Cancer Cell Toxicity qHTS against the NCATS CANVASS Library (AID 1347371)
Outline: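 J3T dog glioma cells (500 cells/well) were exposed to compounds in an 11-point series for 72 hr at 37C, 5% CO2. Cytotoxicity was read as ATP content by CellTiterGlo luminescence.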

[23] = molecular target: Nuclear receptor subfamily 1 group I member 3 (Homo sapiens) (UniProt Q14994); experiment: qHTS for Constitutive Androstane Receptor (CAR) Antagonist screened against the NCATS CANVASS Library (AID 1347372)
Outline: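 HepG2-CYP2B6-hCAR double-stable cells plated, 4hr attach; cpd pin-transferred; CITCO 50 nM final; 24hr 37C/5% CO2; CellTiter-Fluor 1hr (fluorescence), then ONE-Glo luminescence.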

[24] = molecular target: Nuclear receptor subfamily 1 group I member 3 (Homo sapiens) (UniProt Q14994); experiment: qHTS for Constitutive Androstane Receptor (CAR) Agonist screened against the NCATS CANVASS Library (AID 1347373);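 also: every well also contained 1.5 µM PK11195 alongside the test compound; 0% is about no effect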
Outline: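 HepG2 cells stably expressing hCAR and a CYP2B6-2.2kb luciferase reporter were treated for 24hr at 37C with compounds (11-point qHTS) in the presence of 1.5uM PK11195. Reporter activation was read by ONE-Glo luminescence.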

[25] = 10-beta competent E. coli microbial cell viability qHTS against the NCATS CANVASS Library (AID 1347376); also: 0% is about no effect
Outline: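 10-beta competent E. coli (0.9 OD culture diluted to 0.2 OD) exposed to compounds in an 11-point qHTS series, incubated overnight at 37C, 5% CO2. Viability read as ATP by BacTiter-Glo luminescence after 20 min at room temperature.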

[26] = qHTS for Inflammasome Signaling Inhibitors: IL-1-beta AlphaLISA screen against the NCATS CANVASS Library (AID 1347379);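 also: human THP-1 cells primed with LPS then triggered with ATP; secreted IL-1B measured as AlphaLISA emission at 615 nm; % is scaled to controls: 0 for no effect and ±100 for the full control effect; lower signal means less IL-1B release which is the wanted effect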
Outline: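 Human THP-1 cells were pretreated 1 hr at 37 °C with compounds (up to 57.5 uM final), then stimulated with LPS (250 ng/mL final) and ATP (1.25 mM final). Secreted IL-1B was read by AlphaLISA after 16 hr.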

[27] = Inflammasome Signaling qHTS Counterscreen: IL-1-beta AlphaLISA counterscreen against the NCATS CANVASS Library (AID 1347381);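 also: cell-free check with purified IL-1β in medium and no THP-1 cells; 0% is about no effect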
Outline: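 To flag interference with the AlphaLISA read-out, a known amount of purified IL-1-beta (4 pg) replaced cell supernatant. Detection used anti-IL-1-beta acceptor beads, biotinylated antibody and streptavidin donor beads at room temperature.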

[28] = qHTS for Activators of p53 Stress Response Pathway screened against the NCATS CANVASS Library (AID 1347388); also: 0% is about no effect
Outline: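 Beta-lactamase reporter driven by p53 response elements in HCT-116 cells, read as the 460 nm/530 nm emission ratio after CCF4 loading, following 16 h of exposure to an 11-point series. Cell viability was measured in the same wells by CellTiter-Glo luminescence.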

[29] = Secretion counterscreen for inhibitors of the SERCaMP assay screened against the NCATS CANVASS Library (AID 1347390)
Outline: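 SH-SY5Y cells with constitutively secreted GLuc reporter, 1000 cells/well, treated 20 h at 37C with compounds at 0.001 - 77 uM final; secreted luciferase read as luminescence after coelenterazine; Brefeldin A as positive control.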

[30] = qHTS for activators of dead-cell proteases activity screened against the NCATS CANVASS Library (AID 1347392);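 also: luminescence from protease leaking out of membrane-damaged cells cleaving impermeant substrate; 0% is about no effect; rising signal means more cytotoxicity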
Outline: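 Compounds are pin-transferred onto attached HepG2 cells, giving 11 final concentrations. After 5 h at 37C, AAF-aminoluciferin reagent is added and luminescence is recorded at room temperature.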

[31] = Vero-766 cells viability qHTS against the NCATS CANVASS Library: Counterscreen for Zika virus inhibition assay (AID 1347394); also: % is scaled to controls: 0 for no effect and ±100 for the full control effect; nearly all actives have a fitted effect of over 60% in size
Outline: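 Vero 766 cells (1000/well), without Zika virus, were exposed to compounds for 72 h at 37C. Viability was measured by CellTiter Glo luminescence. Media-only wells served as 100% inhibition.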

[32] = qHTS for inhibitors of Wild type Zika virus screened against the NCATS CANVASS Library (AID 1347396)
Outline: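 Using ATP-based luminescence (CellTiter Glo), this screen scores rescue of Vero 766 cells from wild-type Zika killing at 72 h post-infection. Compounds are tested in a concentration series.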

[33] = Redox Reaction Profiling qHTS: Assay Interference Panel against the NCATS CANVASS Library (AID 1347401);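 also: 100% = activation by 2 µM chloranil control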
Outline: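 Cell-free redox surrogate: 5 uM resazurin + 200 uM DTT, 50 mM HEPES pH 7.3/50 mM NaCl; cpds pinned, 11-pt qHTS; Ex525/Em598 read t0 and t=15 min, dark.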

[34] = qHTS for inhibitors of Rabies Virus screened against the NCATS CANVASS Library (AID 1347402; calls by dose curve; also: 0% is about no effect)

Chain of Nuclear receptor subfamily 1 group I member 3 (Homo sapiens) (Q14994 whole entry, looked up): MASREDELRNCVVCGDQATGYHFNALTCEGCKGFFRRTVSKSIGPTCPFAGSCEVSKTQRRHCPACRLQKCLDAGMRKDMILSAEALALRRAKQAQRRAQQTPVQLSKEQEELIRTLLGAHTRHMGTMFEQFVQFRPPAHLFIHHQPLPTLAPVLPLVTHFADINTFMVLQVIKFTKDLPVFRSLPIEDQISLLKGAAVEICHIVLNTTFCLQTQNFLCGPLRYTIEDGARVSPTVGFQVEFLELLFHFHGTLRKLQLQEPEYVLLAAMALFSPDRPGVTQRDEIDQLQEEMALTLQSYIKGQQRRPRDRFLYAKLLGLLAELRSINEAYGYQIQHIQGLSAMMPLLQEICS
Chain of Luciferin 4-monooxygenase (Photinus pyralis) (P08659 whole entry, looked up): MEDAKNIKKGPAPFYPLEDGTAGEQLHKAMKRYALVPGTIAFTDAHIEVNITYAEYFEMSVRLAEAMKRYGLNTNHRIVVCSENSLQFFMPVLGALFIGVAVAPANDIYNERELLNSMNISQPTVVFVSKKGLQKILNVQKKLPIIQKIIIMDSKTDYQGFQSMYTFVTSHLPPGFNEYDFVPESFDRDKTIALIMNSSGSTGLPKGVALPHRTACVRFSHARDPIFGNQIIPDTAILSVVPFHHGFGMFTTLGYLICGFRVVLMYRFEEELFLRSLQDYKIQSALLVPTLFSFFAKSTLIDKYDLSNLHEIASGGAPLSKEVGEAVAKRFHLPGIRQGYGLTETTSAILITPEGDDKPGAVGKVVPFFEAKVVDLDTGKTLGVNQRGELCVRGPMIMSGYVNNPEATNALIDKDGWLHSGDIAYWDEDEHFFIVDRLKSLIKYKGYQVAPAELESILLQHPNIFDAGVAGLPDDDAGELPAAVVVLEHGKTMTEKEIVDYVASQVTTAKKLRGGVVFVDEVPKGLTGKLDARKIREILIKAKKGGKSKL
Chain of Glucocorticoid receptor (Homo sapiens) (P04150 whole entry, looked up): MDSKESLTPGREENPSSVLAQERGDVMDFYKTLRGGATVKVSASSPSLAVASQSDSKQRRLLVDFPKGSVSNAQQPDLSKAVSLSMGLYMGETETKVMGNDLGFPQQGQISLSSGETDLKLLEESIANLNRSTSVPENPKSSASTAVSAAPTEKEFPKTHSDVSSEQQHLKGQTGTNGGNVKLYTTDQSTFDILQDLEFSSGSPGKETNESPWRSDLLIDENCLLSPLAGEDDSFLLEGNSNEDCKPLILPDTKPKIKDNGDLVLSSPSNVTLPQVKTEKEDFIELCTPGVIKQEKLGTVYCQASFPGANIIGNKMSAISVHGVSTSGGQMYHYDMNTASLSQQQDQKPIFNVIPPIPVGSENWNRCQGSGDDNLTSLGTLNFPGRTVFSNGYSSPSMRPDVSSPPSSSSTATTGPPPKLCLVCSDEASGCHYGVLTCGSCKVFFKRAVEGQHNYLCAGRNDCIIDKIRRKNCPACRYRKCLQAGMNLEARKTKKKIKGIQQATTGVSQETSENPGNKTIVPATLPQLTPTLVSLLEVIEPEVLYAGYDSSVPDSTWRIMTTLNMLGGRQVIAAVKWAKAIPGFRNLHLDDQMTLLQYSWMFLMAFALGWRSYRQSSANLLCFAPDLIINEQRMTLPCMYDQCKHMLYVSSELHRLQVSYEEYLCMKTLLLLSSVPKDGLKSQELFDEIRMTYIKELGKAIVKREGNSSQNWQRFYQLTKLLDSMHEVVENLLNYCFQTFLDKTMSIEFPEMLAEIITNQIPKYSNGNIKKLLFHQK

c1ccc2c3c([nH]c2c1)CNCC3
inactive: outcome [1] | activity change, negative = inhibition [2] 11% | Potency [3] > 20.6 µM | Potency [4] | Potency [5] | Potency [6] | Potency [7] | Potency [8] | Potency [9] | Potency [10] | outcome [11] | Potency [12] | Potency [13] | outcome [14] | Potency [15] | outcome [16] | Potency [17] | Potency [18] | Potency [19] | Potency [20] | Potency [21] | Potency [22] | Potency [23] | outcome [24] | outcome [25] | Potency [26] | outcome [27] | Potency [28] | Potency [29] | Potency [30] | Potency [31] | Potency [32] | Potency [33] | outcome [34]
